Experimental data as given in PubChem BioAssay AID1159580 (chemical genetic matrix, 2015).
Where “and” joins values, the source holds several entries; their conditions need not be identical. Equal values may be shown once. Out of some 5,500 compounds screened, about 2,000 (36%) were called active. Not shown: some 18% with an inconclusive outcome. No stated cut-off is given here; in the data, active means normalized growth mostly below about 0.91 (no sharp cut-off); inconclusive means no clear call, values can overlap the other calls; inactive means mostly above about 0.92. This is one part of the list. A structure can be active in one record and inactive in another.

Test: chemical genetic growth profiling, strain panel (AID 1159580);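 further: tested at 20 µM; growth read once vehicle control cultures reached saturation at 30 °C; 1 = growth at the plate median or of vehicle wells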
Details: growth OD

Measured: normalized growth

Cc1cc2c(C(C)C)c(O)c(O)c(C=O)c2c(O)c1-c1c(C)cc2c(C(C)C)c(O)c(O)c(C=O)c2c1O
0.354 (active) and 0.699 (inactive): S. cerevisiae deletion strains, locus YMR307W, strain GAS1, stronger effect = lower value
0.56 (active) and 0.883 (inactive): S. cerevisiae deletion strains, locus YNL128W, strain TEP1, stronger effect = lower value
0.804 (active) and 0.984 (inactive): S. cerevisiae deletion strains, locus YNL307C, strain MCK1, stronger effect = lower value
0.486 (active) and 0.903 (inactive): S. cerevisiae deletion strains, locus YLR418C, strain cdc73, stronger effect = lower value
0.664 (active) and 0.912 (inactive): S. cerevisiae deletion strains, locus YOR184W, strain ser1, stronger effect = lower value
inactive: S. cerevisiae deletion strains, locus YJR066W, strain TOR1, stronger effect = lower value 0.993 | S. cerevisiae deletion strains, locus YJR075W, strain HOC1, stronger effect = lower value 0.907 | S. cerevisiae deletion strains, locus YKL068W, stronger effect = lower value 1.04 | S. cerevisiae deletion strains, locus YKR091W, strain srl3, stronger effect = lower value 0.935 and 0.943 | S. cerevisiae deletion strains, locus YLR102C, strain apc9, stronger effect = lower value 0.992 and 1.01 | S. cerevisiae deletion strains, locus YLR113W, strain HOG1, stronger effect = lower value 0.952 | S. cerevisiae deletion strains, locus YMR078C, strain ctf18, stronger effect = lower value 0.974 and 0.987 | S. cerevisiae deletion strains, locus YNL183C, strain NPR1, stronger effect = lower value 0.984 | S. cerevisiae deletion strains, locus YNL250W, strain rad50, stronger effect = lower value 0.961 and 0.957 | S. cerevisiae deletion strains, locus YNL271C, strain bni1, stronger effect = lower value 0.969 and 0.96 | S. cerevisiae deletion strains, locus YNL298W, strain CLA4, stronger effect = lower value 0.959 and 0.985 | S. cerevisiae deletion strains, locus YOL012C, strain htz1 0.315 and 0.44 | S. cerevisiae deletion strains, locus YOR136W, strain idh2, stronger effect = lower value 0.969 and 0.986 | S. cerevisiae deletion strains, locus YOR231W, strain MKK1, stronger effect = lower value 1.01 | S. cerevisiae deletion strains, locus YOR316C, strain cot1, stronger effect = lower value 0.967 and 1 | S. cerevisiae deletion strains, locus YPL256C, strain CLN2, stronger effect = lower value 0.973 | S. cerevisiae deletion strains, locus YPR119W, strain clb2, stronger effect = lower value 0.983 and 1.02 | S. cerevisiae deletion strains, locus YPR141C, strain kar3, stronger effect = lower value 0.984 and 0.991 | S. cerevisiae deletion strains, locus YPR163C, strain tif3, stronger effect = lower value 0.932 and 1.02
0.202 (active) and 0.679 (inactive): S. cerevisiae deletion strains, locus YLR039C, strain RIC1, stronger effect = lower value
0.892 (inactive) and 0.886 (active): S. cerevisiae deletion strains, locus YNL248C, strain rpa49, stronger effect = lower value
0.798 (active) and 0.905 (inactive): S. cerevisiae deletion strains, locus YPL106C, strain sse1, stronger effect = lower value
0.912 (active) and 0.957 (inactive): S. cerevisiae deletion strains, locus YPL241C, strain CIN2, stronger effect = lower value
0.92 (active) and 0.959 (inactive): S. cerevisiae deletion strains, locus YLL041C, strain sdh2, stronger effect = lower value
0.545 (active) and 0.811 (inactive): S. cerevisiae deletion strains, locus YLR342W, strain FKS1 (second series), stronger effect = lower value
0.888 (active) and 0.949 (inactive): S. cerevisiae deletion strains, locus YKR026C, strain gcn3, stronger effect = lower value
0.207 (active) and 0.653 (inactive): S. cerevisiae deletion strains, locus YLR262C, strain YPT6, stronger effect = lower value
0.824 (active) and 0.908 (inactive): S. cerevisiae deletion strains, locus YMR125W, strain sto1, stronger effect = lower value
0.872 (active) and 0.991 (inactive): S. cerevisiae deletion strains, locus YOL147C, strain pex11, stronger effect = lower value
0.878 (active) and 0.941 (inactive): S. cerevisiae deletion strains, locus YMR129W, stronger effect = lower value
0.855 (active) and 0.958 (inactive): S. cerevisiae deletion strains, locus YML032C, strain rad52, stronger effect = lower value
0.846 (active) and 0.936 (inactive): S. cerevisiae deletion strains, locus YPL240C, strain hsp82, stronger effect = lower value
0.928 (active) and 0.994 (inactive): S. cerevisiae deletion strains, locus YML124C, strain tub3, stronger effect = lower value
0.86 (active) and 0.906 (inactive): S. cerevisiae deletion strains, strain wtn01, stronger effect = lower value
0.842 (active) and 0.958 (inactive): S. cerevisiae deletion strains, locus YPR167C, strain met16, stronger effect = lower value
0.859 (active) and 0.978 (inactive): S. cerevisiae deletion strains, locus YOR144C, strain elg1, stronger effect = lower value
0.679 (active) and 0.959 (inactive): S. cerevisiae deletion strains, locus YNR052C, strain pop2, stronger effect = lower value
0.708 (active) and 0.956 (inactive): S. cerevisiae deletion strains, locus YLR371W, strain rom2, stronger effect = lower value
active: S. cerevisiae deletion strains, locus YKL009W, strain mrt4, stronger effect = lower value 1.52 [resistant] | S. cerevisiae deletion strains, locus YKL085W, strain MDH1 (second series), stronger effect = lower value 1.08 [resistant] and 1.1 [resistant] | S. cerevisiae deletion strains, locus YKL085W, strain MDH1, stronger effect = lower value 1.08 [resistant] and 1.1 [resistant] | S. cerevisiae deletion strains, locus YKL160W, strain elf1, stronger effect = lower value 0.832 and 0.809 | S. cerevisiae deletion strains, locus YKL190W, strain CNB1, stronger effect = lower value 0.663 and 0.868 | S. cerevisiae deletion strains, locus YKR001C, strain vps1, stronger effect = lower value 0.486 and 0.887 | S. cerevisiae deletion strains, locus YLL001W, strain dnm1, stronger effect = lower value 0.724 and 0.801 | S. cerevisiae deletion strains, locus YLL026W, stronger effect = lower value 0.904 and 0.838 | S. cerevisiae deletion strains, locus YLR027C, strain aat2, stronger effect = lower value 0.78 and 0.81 | S. cerevisiae deletion strains, locus YLR058C, strain SHM2, stronger effect = lower value 0.685 and 0.764 | S. cerevisiae deletion strains, locus YLR221C, strain rsa3, stronger effect = lower value 0.751 and 0.818 | S. cerevisiae deletion strains, locus YLR258W, strain gsy2, stronger effect = lower value 0.855 and 0.839 | S. cerevisiae deletion strains, locus YLR262C, strain YPT6 (second series), stronger effect = lower value 0.216 and 0.179 | S. cerevisiae deletion strains, locus YLR268W, strain sec22, stronger effect = lower value 0.599 and 0.847 | S. cerevisiae deletion strains, locus YLR320W, strain mms22, stronger effect = lower value 0.684 and 0.651 | S. cerevisiae deletion strains, locus YLR330W, strain CHS5, stronger effect = lower value 0.675 and 0.883 | S. cerevisiae deletion strains, locus YLR342W, strain FKS1, stronger effect = lower value 0.675 and 0.786 | S. cerevisiae deletion strains, locus YLR357W, strain rsc2, stronger effect = lower value 0.649 and 0.719 | S. cerevisiae deletion strains, locus YLR370C, strain arc18, stronger effect = lower value 0.687 and 0.765 | S. cerevisiae deletion strains, locus YLR384C, strain iki3, stronger effect = lower value 0.809 and 0.889 | S. cerevisiae deletion strains, locus YML016C, strain PPZ1, stronger effect = lower value 0.73 and 0.831 | S. cerevisiae deletion strains, locus YML120C, strain ndi1, stronger effect = lower value 0.721 and 0.719 | S. cerevisiae deletion strains, locus YMR058W, strain fet3, stronger effect = lower value 0.101 and 0.125 | S. cerevisiae deletion strains, locus YMR205C, strain PFK2, stronger effect = lower value 0.63 and 0.655 | S. cerevisiae deletion strains, locus YMR223W, strain ubp8, stronger effect = lower value 0.796 and 0.898 | S. cerevisiae deletion strains, locus YMR231W, strain pep5, stronger effect = lower value 0.434 and 0.295 | S. cerevisiae deletion strains, locus YNL067W, strain RPL9B, stronger effect = lower value 0.773 and 0.808 | S. cerevisiae deletion strains, locus YNL071W, strain lat1, stronger effect = lower value 0.86 and 0.835 | S. cerevisiae deletion strains, locus YNL153C, strain GIM3, stronger effect = lower value 0.742 and 0.767 | S. cerevisiae deletion strains, locus YNL209W, strain ssb2, stronger effect = lower value 0.527 and 0.542 | S. cerevisiae deletion strains, locus YNL233W, strain BNI4, stronger effect = lower value 0.796 and 0.835 | S. cerevisiae deletion strains, locus YNL322C, strain KRE1 (second series), stronger effect = lower value 0.875 and 0.9 | S. cerevisiae deletion strains, locus YNL322C, strain KRE1, stronger effect = lower value 0.832 | S. cerevisiae deletion strains, locus YNR049C, strain mso1, stronger effect = lower value 0.854 and 0.889 | S. cerevisiae deletion strains, locus YOL006C, strain TOP1, stronger effect = lower value 0.436 | S. cerevisiae deletion strains, locus YOR001W, strain rrp6, stronger effect = lower value 0.764 and 0.819 | S. cerevisiae deletion strains, locus YOR061W, strain CKA2, stronger effect = lower value 0.653 and 0.79 | S. cerevisiae deletion strains, locus YOR069W, strain VPS5, stronger effect = lower value 0.799 and 0.9 | S. cerevisiae deletion strains, locus YOR070C, strain gyp1, stronger effect = lower value 0.893 and 0.784 | S. cerevisiae deletion strains, locus YOR080W, strain dia2, stronger effect = lower value 0.755 and 0.812 | S. cerevisiae deletion strains, locus YOR083W, strain WHI5, stronger effect = lower value 0.806 and 0.808 | S. cerevisiae deletion strains, locus YOR106W, strain vam3, stronger effect = lower value 0.537 and 0.567 | S. cerevisiae deletion strains, locus YOR265W, strain rbl2, stronger effect = lower value 0.808 and 0.842 | S. cerevisiae deletion strains, locus YOR270C, strain vph1, stronger effect = lower value 0.231 and 0.311 | S. cerevisiae deletion strains, locus YOR290C, strain snf2, stronger effect = lower value 0.525 and 0.627 | S. cerevisiae deletion strains, locus YPL051W, strain arl3, stronger effect = lower value 0.51 and 0.436 | S. cerevisiae deletion strains, locus YPL078C, strain atp4, stronger effect = lower value 0.715 and 0.778 | S. cerevisiae strains, strain wild type, stronger effect = lower value 0.809
